Experimental data published in PubChem BioAssay AID686979 (National Center for Advancing Translational Sciences (NCATS), 2013).
Where “and” joins values, the source holds several entries; their conditions need not be identical. Equal values may be shown once. The campaign covered roughly 420,000 compounds. About 50,000 (12%) were called active. Inconclusive results (about 26%) are left out. For the sample, actives were picked, then their nearest neighbours and some compounds at random. A number with no mark means an inactive call. Calls follow the shape of the dose curve; as a rule, active = well fitted inhibition curve with a large enough effect; inconclusive = small, poorly fitted or top-dose-only effect; inactive = flat fitted curve, though single readings scatter.

assay: qHTS for Inhibitors of human tyrosyl-DNA phosphodiesterase 1 (TDP1): qHTS in cells in presence of CPT; details: chicken DT40 Tdp1-/-;hTDP1 cells + 20 nM CPT, ATP luminescence, 48 h; series mostly up to 46.2 µM; activity change, negative = growth inhibition: at the top concentration; also: nearly all actives have a fitted effect of over 55% in size
Outline: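 Chicken DT40 Tdp1-/- cells complemented with human TDP1, 400 cells/well, exposed to compounds plus 20 nM camptothecin for at least 48 h at 37 C; viability read as ATP content by CellTiter-Glo luminescence.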
% is scaled to controls: 0 for no effect and ±100 for the full control effect; potency is read from the fitted curve at half-maximal effect.

Compound | Potency | activity change, negative = growth inhibition
CN1CCN(C(=O)c2ccc(NC(=O)c3ccc(Br)o3)cc2)CC1 | – | 7.4%
Cc1ccccc1S(=O)(=O)NC(=O)C1(C)CCN1C(=O)C1(c2ccc(Cl)cc2)CC1 (centres undefined) | – | -23.7%
COc1c(F)c(F)c(-c2csc(N)n2)c(F)c1F | – | -0.225%
O=C1CCCN1C(=O)COc1ccc([N+](=O)[O-])cc1 | – | 10.3%
COc1ccc2c(c1OC)C(=O)OC2c1c(O)nc(SC)n(-c2ccccc2)c1=O (centres undefined) | – | 0.164%
COCCNc1nc(-n2nc(C)cc2C)nc2sc3c(c12)CCCC3 | 3.66 µM (active) | –
CCn1c(=O)c(=O)[nH]c2c(=O)oc3ccc(S(=O)(=O)Nc4ccc(OC)cc4)cc3c21 | – | 0.32%
CCC1=Nc2cc(C(=O)NCCCOC(C)C)ccc2Sc2ccc(C)cc21 | 0.92 µM (active) | –
COc1ccc2c(c1)c1ncn(Cc3ccccn3)c(=O)c1n2C | – | -5.08%
Cn1c(N)c(C(=O)COC(=O)/C=C/c2cccc(C(F)(F)F)c2)c(=O)n(C)c1=O | – | -18%
O=C(NNC(=O)c1ccccc1O)c1ccccc1O | 5.17 µM (active) | –
COCC(=O)Nc1c(C(=O)N2CCCC2)oc2ccccc12 | – | 18.4%
O=C(c1ccco1)N1CCN(CCOc2ccccc2)CC1 | – | -1.14%
c1ccc(-n2nnnc2N2CCOCC2)cc1 | – | -12.1%
COC(=O)c1ccccc1NC(=O)Cn1c(=O)n(-c2cccc(C(F)(F)F)c2)c(=O)c2c(C)c(C)sc21 | – | -13.6%
Cc1cc(C)nc(NS(=O)(=O)c2ccc(N3C(=O)C4CCCCC4C3=O)cc2)n1 (centres undefined) | – | 3.01%
CNc1cncc(-c2cccc(C(=O)N3CCOCC3)c2)n1 | – | -12.1%
CCC1S/C(=N/N=C/c2ccco2)NC1=O (centres undefined) | – | 6.02%
O=C1CCNCCN1[C@H](CO)Cc1ccccc1 | – | 0.73%
CCOC(=O)N1CCN(C(=O)CNC(=O)Cc2ccc(Cl)cc2)CC1 | – | -8.62%
COc1ccc(CCNC(=O)COC(=O)C2CC2C)cc1 (centres undefined) | – | -15.7%
COC(=O)C[C@H]1C=C[C@H](NC(=O)c2ccc(F)cc2)[C@@H](CO)O1 | – | -3.56%
Cc1ccc(S(=O)(=O)NCC2CCC(C(=O)N3CCOCC3)CC2)cc1 (centres undefined) | – | 11.6%
CCOc1ccc(C(O)Cn2c(=N)n(CCN3CCCCC3)c3ccccc32)cc1 (centres undefined) | 20.6 µM (active) | –
CCCCC(CC)CNC(=O)C1CCN(S(=O)(=O)c2cccc3nsnc23)CC1 (centres undefined) | – | 7.48%
O=C(CSc1ncn[nH]1)Nc1nc2c(F)c(F)c(F)cc2s1 | – | -10.6%

Compound | Potency | activity change, negative = growth inhibition
COc1ccc(S(=O)(=O)NC(=O)C2(C)CCN2C(=O)COc2ccc(Cl)cc2)cc1 (centres undefined) | – | 1.46%
NC(=O)[C@H]1CC2(CC(c3cccc(NC(=O)[C@H]4CCC(=O)N4)c3)=NO2)CN1C(=O)c1ccccc1C(=O)c1ccccc1 (some centres undefined) | – | 0.837%
COC(=O)C1=C(c2ccccc2)c2ccccc2S(=O)(=O)N1CC(=O)Nc1ccccc1C(F)(F)F | – | -28.1%
O=C(O)C1CC=C(Cl)CC1C(=O)NCc1ccccc1 (centres undefined) | – | -22%
CC1CCCC(C)N1C(=O)COC(=O)c1ccccc1C(=O)c1ccccc1 (centres undefined) | – | -17.9%
CCc1nc2ccc(C(=O)N(C)CCN(C)C)cn2c1N(CC)CCOC | – | 5.06%
COc1ccc(CN2CC(C(=O)NC3CCCCC3)CC2=O)cc1 (centres undefined) | – | 1.05%
CCC(=O)N1c2ccccc2NC2=C(C(=O)CCC2)C1c1ccco1 (centres undefined) | – | 25.3%
Cc1cccc(OCc2nnc(SCC(=O)N3CCN(C(=O)c4ccco4)CC3)n2C)c1C | – | -0.881%
CC1CCCN(S(=O)(=O)c2ccc(-c3ccc(=O)[nH]n3)o2)C1 (centres undefined) | – | -5.64%
Cc1cccc(NC(=O)N2CCN(C)c3ncccc32)c1C | – | -12.9%
CCOC(=O)c1ccc(NC(=S)Nc2cc(C)cc(C)n2)cc1 | – | -1.9%
CC(=O)N1CCCc2cc(S(=O)(=O)N3CCCC(C(=O)N4CCN(c5cccc(Cl)c5)CC4)C3)ccc21 (centres undefined) | 2.31 µM (active) and 8.2 µM (active) | –
Cc1ccc(NC(=O)N2CCSc3ccccc32)cc1 | – | -18.4%
Cc1[nH]c2ccccc2c1/C=N\NC(=O)Cn1nnc(-c2ccccc2)n1 | – | -15.7%
C/C(=N\Nc1nc(N2CCOCC2)nc(N2CCOCC2)n1)c1ccc([N+](=O)[O-])cc1 | – | 9.59%
CC(=O)c1cccc(OCC(=O)OCC(=O)Nc2cc(S(=O)(=O)N3CCCCC3)ccc2C)c1 | – | -0.0276%
Cc1cccc(NC(=O)Nc2ccc(OCc3ccccc3)cc2)n1 | – | -26.1%
COC(=O)C1=CN(Cc2ccc(OC)cc2)C=C(C(=O)OC)C1c1ccc(O)c(OC)c1 | – | -10.8%
CCOc1cc(NS(=O)(=O)c2ccc(OC)cc2)c(OCC)cc1NC(C)=O | – | -0.871%
CSc1ccc(/C=N/NC(=O)c2cccc(Cl)c2)cc1 | – | 2.7%
O=C(COC(=O)CNC(=O)C1CCCCC1)Nc1cccc(F)c1 | – | -5.92%
CCOC(=O)c1sc(NC(=O)c2sc(C)nc2C)nc1C | – | -2.43%
COCCNc1ncnc2ccc(-c3cccnc3)cc12 | 14.6 µM (active) | –
Cc1ccc(-n2c3nc(=O)[nH]c(=O)c-3cc3c(Cl)cccc32)cc1 | 1.46 µM (active) | –
CCOc1ccc(C(=O)COC(=O)c2ccc(-n3cnnn3)cc2)cc1 | – | 11.6%

Compound | Potency | activity change, negative = growth inhibition
CC1CCc2sc(C(=O)N/N=C/C3CCCCC3)cc2C1 (centres undefined) | – | 8.96%
CCCN(CC(=O)Nc1ccccc1C)C(=O)c1ccc2[nH]c3c(c2c1)CC(C)CC3 (centres undefined) | 20.6 µM (active) | –
CCCCNc1ccc(-c2nc(-c3ccncc3)no2)cc1[N+](=O)[O-] | – | -27.8%
O=c1[nH]c2ccccc2s1 | – | -3.32%
Nc1ncc(S(=O)(=O)Nc2ccc(OC(F)(F)F)cc2)cn1 | – | 1.29%
CCOc1ccccc1C(=O)NCC(c1ccc(N(C)C)cc1)N1CCCC1 (centres undefined) | 20.6 µM (active) | –
COC(=O)[C@]1(C)N[C@H](CN(C)C(=O)c2ccc(C(C)(C)C)cc2)[C@@H]2C(=O)N(C)C(=O)[C@@H]21 | – | -7.64%
CCOC(=O)c1c(S(=O)(=O)N2CCCC(C(=O)NCc3cccc(C)c3)C2)c(C)n(C)c1C (centres undefined) | – | -6.53%
Cn1c(Cc2cccs2)nnc1SCC(=O)Nc1ccccc1 | – | -14.6%
Cc1ccc(C(=O)N2CCC(n3nccc3NC(=O)Nc3cccc(F)c3)CC2)cn1 | – | 1.87%
COc1cc(C2C3C(=O)N(c4ccccc4)C(=O)C3ON2c2ccccc2)ccc1O (centres undefined) | – | -15.5%
Cc1ccccc1CN1CCNC(=O)C1CC(=O)NCCC1=CCCCC1 (centres undefined) | – | 13%
O=C(NCCN1CCOCC1)C1CCN(S(=O)(=O)c2ccccc2)CC1 | – | 13.8%
Cc1ccc(-n2ncc3c(N4CCN(c5ccc(F)cc5)CC4)ncnc32)c(C)c1 | 11.6 µM (active) | –
Cc1c(Cc2ccccc2)c(=O)oc2cc(OCC(N)=O)ccc12 | – | -3.22%
O=C(/C=C/c1ccc(Cl)c([N+](=O)[O-])c1)c1ccc(O)cc1 | 4.11 µM (active) | –
CCOc1ccc(NC(=S)N2CCCCCC2)cc1 | – | 17.1%
COc1ccc(CNC(=O)C(C)NCc2ccccc2Cl)cc1 (centres undefined) | – | 3%
CCN(CC)c1ccc(/C=C/c2c(C)cnc3ccc(C)cc23)cc1 | 11.2 µM (active) | –
COc1ccc(C(CC(=O)Nc2ccc(C)cc2)NC(=O)C(F)(F)F)cc1 (centres undefined) | – | 3.04%
CC(=O)c1ccc(OCCN2CCOCC2)cc1 | – | -7.82%
COC(=O)c1cc(C(=O)N(Cc2ccccc2)c2ccccn2)cc([N+](=O)[O-])c1 | – | 1.49%
COc1cc(OC)cc(C(=O)N[C@H](C(=O)Nc2nc3ccccc3[nH]2)C(C)C)c1 | 1.64 µM (active) | –
CC(=O)Nc1cccc(Nc2ccc(C#N)cc2)c1 | – | -39.3%
FC(F)(F)c1ccc2c3n(nc2c1)CCN=C3c1ccc(Cl)cc1 | – | -26.9%
COc1ccc(C(=O)N(C)CC(O)c2ccccc2)cc1OC1CCN(C(C)=O)CC1 (centres undefined) | – | -3.18%

Compound | Potency | activity change, negative = growth inhibition
CC(NC(=O)CC1SC(N)=NC1=O)c1ccccc1 (centres undefined) | – | -7.27%
O=C1c2ccccc2C(=O)c2c1cccc2N1CCN(CCO)CC1 | – | -17.2%
COc1ccc(CN2CN(C3CCCC3)CSC2=S)cc1 | 5.17 µM (active) | –
COc1ccc(OCC(=O)N2CCN(C(=O)COc3ccccc3)CC2)cc1 | – | -6.66%
Cc1cc(C)c(C2C3=C(Nc4c2c(C)nn4-c2ccccn2)c2ccccc2C3=O)c(C)c1 (centres undefined) | 13 µM (active) | –
Cc1ccc2nc(-c3ccncc3)cc(C(=O)Nc3ccncc3)c2c1 | 13 µM (active) | –
Cc1cc(NC(=O)CSc2nnc(-c3ccco3)n2N)no1 | – | 8.93%
Cc1cc2cc(CNC(=O)c3ccc(S(=O)(=O)N4CCOCC4)cc3)ccc2[nH]1 | – | -2.39%
Cc1ccc(Cl)cc1NC(=O)C1CCCN(c2cnccn2)C1 (centres undefined) | – | -25.9%
COc1ccc(C2C(=O)N(C3CCCCCC3)CC(=O)N2CCc2ccc(Cl)cc2)cc1OC (centres undefined) | 23.1 µM (active) | –
CCOC(=O)C1=C(O)/C(=C/c2ccc(OCC(=O)Nc3ccc(C)cc3)cc2)N=C1C | – | -7.04%
COc1cc(/C=N/NC(=O)CNC(=O)c2ccncc2)ccc1OC(C)=O | – | 11%
Cc1ccccc1NC(=O)c1cc2c([nH]c1=O)CC(C)(C)CC2=O | – | 6.13%
COc1ccccc1NC(=O)CSC1=Nc2ccccc2C2=NC(CC(=O)NCc3cccs3)C(=O)N12 (centres undefined) | 20.6 µM (active) | –
CC1(C(=O)NS(=O)(=O)c2cccc(F)c2)CCN1C(=O)Cc1ccc(Cl)cc1Cl (centres undefined) | – | -13.7%
Cc1cccc(OCCC(=O)Nc2ccccc2C(N)=O)c1 | 9.2 µM (active) | –
CCCN(CCC)CCNC(=O)Cn1cnc2sc(C)c(S(=O)(=O)N3CCC(C)CC3)c2c1=O | – | 4.45%
Cc1ccc(C(=O)Nc2nnc(-c3ccncc3)s2)o1 | – | -12.2%
CNS(=O)(=O)c1ccc(NC(=O)Nc2ccc3c(c2)OCO3)cc1 | – | -8.43%
CCCn1c(C)cc(-c2csc(NC(=O)CCc3nc4ccccc4c(=O)[nH]3)n2)c1C | 23.1 µM (active) | –
CN(C)C(=O)c1ccc(NC(=O)c2ccccc2-c2ccccc2)cc1 | – | 21.7%
CCOc1cccc(NC(=O)c2ccc(F)c(S(=O)(=O)N(CC)c3cccc(C)c3)c2)c1 | 18.4 µM (active) | –
Cc1cc2c(cc1C)NC1(C[C@H]3CCC(=O)N4CC[C@@H](C1)[C@@H]34)C(=NC(C)(C)CC(C)(C)C)N2 (some centres undefined) | 20.6 µM (active) | –
O=C(CCN1CCCCC1)Nc1ccc(F)c(F)c1 | – | 1.1%
COc1cc2nc(SCC(=O)Nc3ccccc3F)n3nc(-c4ccccc4)nc3c2cc1OC | – | 2.55%
Cc1ccc(S(=O)(=O)NCCC(c2ccccc2)c2ccccc2)cc1C(=O)O | – | 7.68%
